# Measured values reported in PubChem BioAssay.
# Values joined by “and” are separate entries in the source; they are usually repeats but may differ in a detail not shown here. Equal entries are not always repeated. Inconclusive results are not listed. Active and inactive are the calls of the source. Cut-off read from the data, not from the text of the source, unless noted: active = parasite load remaining mostly below about 12% (no sharp cut-off); inactive = mostly above about 10%.
# Columns and labels:
# [1] = target: ATP-dependent translocase ABCB1 (Homo sapiens) (UniProt P08183); test: P-glycoprotein substrate transport blockade – cell-based (AID 377; in the data active = fluorescence slope change above about 50%); settings: MDR1-expressing cells, fluorescent substrate accumulation slope; stronger effect = higher value; concentration not given here
# [2] = compounds altering viability of human ES cells (AID 493140; call rule not given here;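 note: cells exposed to compounds for four days before counting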); settings: human embryonic stem cell survival screen; stronger effect = higher value
# [3] = P. berghei load reduction in hepatocytes – cell-based, HepG2, luciferase luminescence, HepG2 viability, primary screen (AID 624349);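 note: 100% = mean of DMSO negative control wells on the same plate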; settings: P. berghei liver stage in HepG2, luciferase luminescence, concentration not given here; parasite load remaining: stronger effect = lower value; viability: measured here: HepG2 viability without parasites
# [4] = Wnt pathway potentiators raising nuclear beta-catenin – imaging, WNT3A-conditioned medium, mouse C2C12, NPC library, primary screen (AID 1117326; in the data active = nuclear beta-catenin stimulation mostly above about 4.2%, no sharp cut-off; inactive = mostly below about 10%); settings: stronger effect = higher value
# [5] = stimulators of insulin release from INS-1E, primary screen, cell-based, 5 mM glucose, NPC library (AID 1117329;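 active = compound raises insulin release from rat beta cells at 5 mM glucose, no numeric limit stated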); settings: rat INS-1E insulin secretion, at 10 µM, stronger effect = higher value
# [6] = growth inhibition of GSK3B-pretreated HCT116 cells – cell-based, CellTiter-Glo, 0.2 to 20 µM (AID 1117336;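 active = compounds lowering colon cancer cell viability after pretreatment blocking the GSK3B kinase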); settings: HCT116 viability after GSK3B inhibitor, at 20 µM, stronger effect = higher value
# [7] = inhibition of endothelial tube formation, primary screen, imaging, VEGF stimulated, CD31 staining, tube area, NPC library (AID 1117340;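 active = compound that reduces growth-factor-driven endothelial tube area in a mixed cell culture, no cutoff stated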); settings: VEGF-stimulated ADSC/ECFC co-culture, at 10 µM, stronger effect = higher value
# [8] = GLP1 release stimulators, primary, NCI-H716, NPC library (AID 1117341;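 active = compound raises GLP1 secretion from the human gut endocrine cells, with no numeric limit stated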); settings: NCI-H716 cells, at 10 µM, stronger effect = higher value
# [9] = HCT116 colon cancer cell growth inhibition, primary screen, CellTiter-Glo luminescence, NPC library (AID 1117342;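 active = compounds that lower survival of HCT116 colon cancer cells in the luminescence readout, no numeric limit stated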); settings: at 20 µM (top of the series)
# [10] = reduced SW480 viability measured with CellTiter-Glo, NPC library, primary (AID 1117343;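 active = compounds that lower viability of the colon cancer cells in the luminescence readout, with no numeric limit stated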); settings: CellTiter-Glo luminescence; at 20 µM (top of the series) unless noted
# [11] = NPC library primary testing for decreased DLD-1 cell viability via CellTiter-Glo (AID 1117346;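 active = compounds that lower survival of DLD-1 colon cancer cells in the luminescence readout, no cutoff given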); settings: DLD-1 viability, CellTiter-Glo luminescence; at 20 µM (top of the series)
# [12] = viability loss with induced miR-34 in A549 – imaging, A549 dox-inducible miR-34, nuclei and caspase counts, primary screen (AID 1347080;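 active = compounds whose cell count with miR-34 switched on is under 0.7 times the count with it off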); settings: A549 miR-34 inducible, Hoechst nuclei count, 48 h
# [13] = MELAS cybrid and Rieske KO viability enhancers – cell-based, MELAS cybrids, Rieske KO mouse fibroblasts, CellTiter-Glo, primary screen (AID 1508586;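 active = mean z-score across replicates of 1.96 or higher in either the MELAS or the Rieske mutant cell line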;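 note: z relative to plate mean and SD of compound and empty wells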); settings: low glucose
# [14] = target: NAD(+) hydrolase SARM1 (Homo sapiens) (UniProt Q6SZW1); test: blocking NAD cleavage by SARM1 SAM-TIR – cell lysate, NAD-Glo luminescence (AID 1508614;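 active = compound whose remaining NAD level is above about 45 nM, limit read from the data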;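 note: higher remaining NAD means stronger inhibition of SARM1 NADase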); settings: SAM-TIR HEK293T lysate NADase, at 1 µM, stronger effect = higher value
# [15] = target: Mitogen-activated protein kinase 7 (Homo sapiens) (UniProt Q13164); test: Gal4-ERK5 driven luciferase induction – cell-based, HTS, primary screen (AID 1508626;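 active = luciferase signal above three times the same-plate solvent-only control wells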;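 note: luciferase driven by Gal4-ERK5 fusion binding five Gal4 sites before minimal TATA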); settings: HeLa Gal4-ERK5 transactivation, 18 h, at 5 µM, stronger effect = higher value
# [16] = stronger effect = lower value, cell number ratio, induced over uninduced
# [17] = measured here: relative caspase fold change +Dox/-Dox
# [18] = measured here: total cells with miR-34 induction, stronger effect = lower value
# [19] = measured here: total cells without miR-34 induction
# [20] = MELAS cybrid survival, CellTiter-Glo 48 h, stronger effect = higher value
# [21] = Rieske KO mouse fibroblast survival, CellTiter-Glo 72 h
# Sequence of NAD(+) hydrolase SARM1 (Homo sapiens) (Q6SZW1 whole entry, looked up, the tested form may be a part): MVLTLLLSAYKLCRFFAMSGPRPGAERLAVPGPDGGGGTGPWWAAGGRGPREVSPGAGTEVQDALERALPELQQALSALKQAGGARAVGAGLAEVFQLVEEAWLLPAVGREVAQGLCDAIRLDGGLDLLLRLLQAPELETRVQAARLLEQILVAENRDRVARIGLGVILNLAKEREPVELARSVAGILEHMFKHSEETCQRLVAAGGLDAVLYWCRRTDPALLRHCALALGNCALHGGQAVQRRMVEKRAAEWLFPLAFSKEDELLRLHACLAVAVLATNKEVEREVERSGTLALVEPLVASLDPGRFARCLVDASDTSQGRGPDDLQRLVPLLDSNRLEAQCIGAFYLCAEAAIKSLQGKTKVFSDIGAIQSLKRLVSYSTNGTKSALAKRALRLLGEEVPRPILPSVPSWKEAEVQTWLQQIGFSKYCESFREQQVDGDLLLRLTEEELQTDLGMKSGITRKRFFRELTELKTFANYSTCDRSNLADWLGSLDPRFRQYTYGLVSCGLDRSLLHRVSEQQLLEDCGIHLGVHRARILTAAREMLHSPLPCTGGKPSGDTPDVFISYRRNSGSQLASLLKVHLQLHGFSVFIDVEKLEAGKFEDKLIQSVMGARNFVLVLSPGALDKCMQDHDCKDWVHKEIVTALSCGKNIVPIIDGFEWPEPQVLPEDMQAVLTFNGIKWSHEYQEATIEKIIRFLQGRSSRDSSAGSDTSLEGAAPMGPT
# Sequence of ATP-dependent translocase ABCB1 (Homo sapiens) (P08183 whole entry, looked up): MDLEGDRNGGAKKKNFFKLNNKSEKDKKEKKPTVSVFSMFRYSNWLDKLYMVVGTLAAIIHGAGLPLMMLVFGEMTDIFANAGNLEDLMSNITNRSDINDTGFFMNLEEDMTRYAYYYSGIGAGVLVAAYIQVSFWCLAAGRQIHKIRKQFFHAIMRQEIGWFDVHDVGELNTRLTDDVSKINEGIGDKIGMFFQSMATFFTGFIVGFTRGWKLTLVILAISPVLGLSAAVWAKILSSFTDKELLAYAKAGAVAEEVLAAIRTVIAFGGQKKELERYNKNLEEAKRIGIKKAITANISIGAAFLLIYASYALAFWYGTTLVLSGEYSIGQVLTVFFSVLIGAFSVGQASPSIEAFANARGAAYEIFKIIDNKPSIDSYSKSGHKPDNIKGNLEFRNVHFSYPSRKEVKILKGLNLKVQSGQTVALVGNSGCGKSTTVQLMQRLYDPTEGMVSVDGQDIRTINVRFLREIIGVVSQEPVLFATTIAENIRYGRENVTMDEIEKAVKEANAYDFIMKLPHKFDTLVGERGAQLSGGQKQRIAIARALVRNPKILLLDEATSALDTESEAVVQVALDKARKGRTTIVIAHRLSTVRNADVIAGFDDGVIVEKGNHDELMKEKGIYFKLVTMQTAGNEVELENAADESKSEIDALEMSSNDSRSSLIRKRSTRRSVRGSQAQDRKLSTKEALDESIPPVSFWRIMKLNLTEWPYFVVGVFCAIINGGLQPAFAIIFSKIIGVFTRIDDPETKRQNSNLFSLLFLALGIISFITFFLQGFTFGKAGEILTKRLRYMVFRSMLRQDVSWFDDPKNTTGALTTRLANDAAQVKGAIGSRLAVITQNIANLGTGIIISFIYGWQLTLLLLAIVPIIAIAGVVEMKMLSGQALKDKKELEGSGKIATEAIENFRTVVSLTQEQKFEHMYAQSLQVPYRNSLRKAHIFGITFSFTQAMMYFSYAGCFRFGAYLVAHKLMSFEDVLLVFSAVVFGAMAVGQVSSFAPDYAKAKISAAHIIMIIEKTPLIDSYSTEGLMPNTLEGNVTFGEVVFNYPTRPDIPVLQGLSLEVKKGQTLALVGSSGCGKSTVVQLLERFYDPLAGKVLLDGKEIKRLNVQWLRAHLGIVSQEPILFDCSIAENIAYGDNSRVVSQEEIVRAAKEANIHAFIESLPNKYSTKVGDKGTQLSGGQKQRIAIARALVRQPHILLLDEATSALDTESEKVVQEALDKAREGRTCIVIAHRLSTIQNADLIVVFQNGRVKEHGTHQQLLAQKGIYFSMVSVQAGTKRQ
# Sequence of Mitogen-activated protein kinase 7 (Homo sapiens) (Q13164 whole entry, looked up, the tested form may be a part): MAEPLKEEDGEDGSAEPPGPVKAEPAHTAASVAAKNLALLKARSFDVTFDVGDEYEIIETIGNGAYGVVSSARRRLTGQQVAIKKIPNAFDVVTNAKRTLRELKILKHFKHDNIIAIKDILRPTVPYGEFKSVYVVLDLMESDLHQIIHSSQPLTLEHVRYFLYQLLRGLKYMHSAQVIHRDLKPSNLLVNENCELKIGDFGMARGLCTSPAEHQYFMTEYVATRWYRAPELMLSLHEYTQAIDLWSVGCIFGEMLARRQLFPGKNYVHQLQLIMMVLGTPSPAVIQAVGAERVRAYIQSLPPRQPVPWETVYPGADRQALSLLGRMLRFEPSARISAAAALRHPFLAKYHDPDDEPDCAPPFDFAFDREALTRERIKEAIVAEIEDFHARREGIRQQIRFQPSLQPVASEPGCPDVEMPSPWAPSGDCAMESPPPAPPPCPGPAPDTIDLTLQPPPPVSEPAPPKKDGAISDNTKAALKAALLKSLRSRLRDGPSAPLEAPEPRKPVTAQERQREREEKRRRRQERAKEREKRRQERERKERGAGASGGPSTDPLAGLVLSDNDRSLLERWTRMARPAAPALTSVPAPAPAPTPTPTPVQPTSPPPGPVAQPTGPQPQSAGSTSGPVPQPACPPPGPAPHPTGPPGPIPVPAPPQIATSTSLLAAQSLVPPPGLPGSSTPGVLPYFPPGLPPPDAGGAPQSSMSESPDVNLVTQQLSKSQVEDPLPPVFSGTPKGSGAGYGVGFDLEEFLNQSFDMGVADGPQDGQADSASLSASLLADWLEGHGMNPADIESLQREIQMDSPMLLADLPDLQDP
smiles,measurement,setting,value
Cc1c(-c2ccccc2)oc2c(C(=O)OCCN3CCCCC3)cccc2c1=O,fluorescence slope change,[1],112% (active)
same,survival,[2],21.4 (inactive)
same,parasite load remaining,[3],46% (inactive) and 89.3% (inactive)
same,viability,[3],49.7% and 89.5%
same,nuclear beta-catenin stimulation,[4]; at 10 µM,-2.4% (inactive)
same,nuclear beta-catenin stimulation,"[4]; stimulation, at 2 µM",-1%
same,insulin secretion stimulation,[5],2.9% (inactive)
same,viability decrease,[6],-5.1% (inactive)
same,tube area decrease,[7],19.4% (inactive)
same,GLP1 secretion stimulation,[8],-5.1% (inactive)
same,inhibition of viability,[9],5.5% (inactive)
same,viability decrease (inhibition),[10],4.4% (inactive)
same,viability decrease (inhibition),[11],-0.8% (inactive)
same,fold change,[12]; [16],0.916 (inactive) and 1.06 (inactive)
same,fold change,[12]; [17],1.01 and 0.699
same,cell count,[12]; [18],8120 and 9090
same,cell count,[12]; [19],8860 and 8560
same,z-score,[13]; [20],-0.232 (inactive) and 0.0828 (inactive)
same,z-score,[13]; [21],-0.166 and -0.00233
O=C1[O][Bi][O]c2ccccc21,parasite load remaining,[3],39.8% (inactive)
same,viability,[3],103%
same,nuclear beta-catenin stimulation,[4]; at 10 µM,0.6% (inactive)
same,nuclear beta-catenin stimulation,"[4]; stimulation, at 2 µM",0.8%
same,insulin secretion stimulation,[5],2.7% (inactive)
same,viability decrease,[6],13.3% (inactive)
same,tube area decrease,[7],-3.4% (inactive)
same,GLP1 secretion stimulation,[8],1.9% (inactive)
same,inhibition of viability,[9],14% (inactive)
same,viability decrease (inhibition),[10],28.1% (inactive)
same,viability decrease (inhibition),[11],3.2% (inactive)
same,fold change,[12]; [16],0.887 (inactive)
same,fold change,[12]; [17],3.11
same,cell count,[12]; [18],12000
same,cell count,[12]; [19],13500
same,remaining NAD,[14],52 nM (active)
same,luciferase signal,[15],60 AU (inactive)
FCOC(C(F)(F)F)C(F)(F)F,nuclear beta-catenin stimulation,[4]; at 10 µM,-1.9% (inactive)
same,nuclear beta-catenin stimulation,"[4]; stimulation, at 2 µM",-0.4%
same,insulin secretion stimulation,[5],5.1% (inactive)
same,viability decrease,[6],-4.6% (inactive)
same,tube area decrease,[7],8.2% (inactive)
same,GLP1 secretion stimulation,[8],-1.9% (inactive)
same,inhibition of viability,[9],-0.4% (inactive)
same,viability decrease (inhibition),[10],-3.5% (inactive)
same,viability decrease (inhibition),[11],7.5% (inactive)
same,fold change,[12]; [16],0.911 (inactive)
same,fold change,[12]; [17],1.07
same,cell count,[12]; [18],8640
same,cell count,[12]; [19],9480
same,remaining NAD,[14],10 nM (inactive)
NC(=O)OCC(O)COc1ccc(Cl)cc1 (configuration not stated),fluorescence slope change,[1],58.8% (active)
same,survival,[2],16.6 (inactive)
same,parasite load remaining,[3],52.4% (inactive) and 99.4% (inactive)
same,viability,[3],46% and 92.9%
same,nuclear beta-catenin stimulation,[4]; at 10 µM,-1.4% (inactive)
same,nuclear beta-catenin stimulation,"[4]; stimulation, at 2 µM",-0.6%
same,insulin secretion stimulation,[5],1.2% (inactive)
same,viability decrease,[6],0.2% (inactive)
same,tube area decrease,[7],-23.7% (inactive)
same,GLP1 secretion stimulation,[8],-0.6% (inactive)
same,inhibition of viability,[9],8.4% (inactive)
same,viability decrease (inhibition),[10],4.1% (inactive)
same,viability decrease (inhibition),[11],11.4% (inactive)
same,fold change,[12]; [16],0.864 (inactive)
same,fold change,[12]; [17],2.23
same,cell count,[12]; [18],8110
same,cell count,[12]; [19],9380
same,z-score,[13]; [20],-0.968 (inactive)
same,z-score,[13]; [21],-0.0882
C/C(=C(\CCOP(=O)(O)O)SC(=O)c1ccccc1)N(C=O)Cc1cnc(C)nc1N,survival,[2],11 (inactive)
same,parasite load remaining,[3],106% (inactive)
same,viability,[3],102%
same,nuclear beta-catenin stimulation,[4]; at 10 µM,-2.6% (inactive)
same,nuclear beta-catenin stimulation,"[4]; stimulation, at 2 µM",-0.9%
same,insulin secretion stimulation,[5],1.6% (inactive)
same,viability decrease,[6],-1.5% (inactive)
same,tube area decrease,[7],-4.8% (inactive)
same,GLP1 secretion stimulation,[8],-2.7% (inactive)
same,inhibition of viability,[9],4.6% (inactive)
same,viability decrease (inhibition),[10],-2.1% (inactive)
same,viability decrease (inhibition),[11],-1% (inactive)
same,fold change,[12]; [16],0.873 (inactive)
same,fold change,[12]; [17],1.12
same,cell count,[12]; [18],8510
same,cell count,[12]; [19],9750
same,z-score,[13]; [20],0.178 (inactive)
same,z-score,[13]; [21],0.46
